Where “and” joins values, the source holds several entries; their conditions need not be identical. Identical values can stand only once. Inconclusive results are not listed. Calls of active or inactive are those of the source. Unless noted, calls follow the shape of the dose curve; as a rule, active = well fitted curve in the direction sought with a large enough effect in the repeat runs; inconclusive = weak or mixed curves; inactive = no such curve, though single readings can be large; an effect the other way counts as inactive or inconclusive.

The values that follow come from PubChem BioAssay (Tox21).

Assay [1] deals with Glucocorticoid receptor (Homo sapiens) (UniProt P04150). Description: qHTS assay to identify small molecule antagonists of the glucocorticoid receptor (GR) signaling pathway (AID 720692; active = well fitted inhibition curve with a large enough effect in the signal ratio in the repeat runs, not every such curve was filed as active; the % refers to the signal ratio; also: potency is read from the fitted curve at half-maximal effect). The gist of the method:
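Fluorescence from cleaved LiveBLAzer B/G FRET substrate reports GRE-driven beta-lactamase in HeLa cells; compounds are tested against 5 nM dexamethasone (final) over 18 h at 37 C, substrate incubation 2 h at room temperature.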
On the technique in general: Quantitative high-throughput screening tests each substance at several concentrations.

Assay [2] has as its target Estrogen receptor (Homo sapiens) (UniProt P03372). Description: qHTS assay to identify small molecule antagonists of the estrogen receptor alpha (ER-alpha) signaling pathway (AID 743069; active = well fitted curve in the direction sought with a large enough effect in the signal ratio in the repeat runs, not every such curve was filed as active; the % refers to the signal ratio). The gist of the method:
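Compound effects are measured against 17beta-estradiol stimulation in HEK293 cells with a UAS-controlled beta-lactamase reporter for ER-alpha. Exposure lasts 18 hr at 37C; LiveBLAzer B/G FRET substrate follows for 2 hr at room temperature.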

Assay [3] has as its target Nuclear receptor subfamily 1 group I member 2 (Homo sapiens) (UniProt O75469). Description: CYP3A4 induction through human pregnane X receptor (PXR) by small molecules, qHTS assay (AID 1346984). Also: nearly all actives have a fitted effect of over 40% in size. The gist of the method: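 DPX-2 reporter cells; 24h cpd, 37C; Luciferin-IPA 3uM final x3h; One-Glo 30 min RT; lumi read.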
For assay [4], the target named is Estrogen receptor (Homo sapiens) (UniProt P03372). Briefly: qHTS assay to identify small molecule agonists of the estrogen receptor alpha (ER-alpha) signaling pathway using the BG1 cell line (AID 743079). Also: nearly all actives have a fitted effect of over 20% in size. Also: potency is read from the fitted curve at half-maximal effect.
The target of assay [5] is Androgen receptor (Homo sapiens) (UniProt P10275). Briefly: qHTS assay to identify small molecule antagonists of the androgen receptor (AR) signaling pathway (AID 743035; active = well fitted inhibition curve with a large enough effect in the signal ratio in the repeat runs, not every such curve was filed as active; the % refers to the signal ratio; also: potency is read from the fitted curve at half-maximal effect). The gist of the method: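 Cell line: GeneBLAzer AR-UAS-bla GripTite (HEK293). Stimulus: R1881 added after compound. Exposure: 16 h, 37C, 5% CO2. Readout: LiveBLAzer B/G FRET fluorescence after 2 h at room temperature.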

The target is the same in assay [6]. Briefly: qHTS assay to identify small molecule agonists of the androgen receptor (AR) signaling pathway (AID 743036; active = well fitted activation curve with a large enough effect in the signal ratio in the repeat runs, with a control signal flat, not every such curve was filed as active; the % refers to the signal ratio; also: potency is read from the fitted curve at half-maximal effect). In outline:
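Activation was read as beta-lactamase FRET signal from LiveBLAzer B/G substrate, added for 2 h at room temperature. Before that, GeneBLAzer AR-UAS-bla GripTite (HEK293) cells had 16 h compound exposure at 37C.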

For assay [7] the target is unchanged. Description: qHTS assay to identify small molecule agonists of the androgen receptor (AR) signaling pathway using the MDA cell line (AID 743040; also: nearly all actives have a fitted effect of over 20% in size; also: potency is read from the fitted curve at half-maximal effect). In outline:
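After a 5 h incubation at 37C and 0% CO2, MDA-kb2 reporter cells were dosed with compounds in DMSO and kept 16 h under the same conditions. Luciferase activity was then read as luminescence with ONE-Glo.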

Assay [8] shares this target. Briefly: qHTS assay to identify small molecule antagonists of the androgen receptor (AR) signaling pathway using the MDA cell line (AID 743042; also: nearly all actives have a fitted effect of over 55% in size; also: potency is read from the fitted curve at half-maximal effect). In outline: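 Antagonist mode: compounds plus R1881 agonist added to MDA-kb2 AR-luc cells, incubated 16 h at 37C. Luciferase reporter luminescence quantified, with multiplexed CellTiter-Fluor readout for cell viability.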

Sequence of Estrogen receptor (Homo sapiens) (P03372 whole entry, looked up): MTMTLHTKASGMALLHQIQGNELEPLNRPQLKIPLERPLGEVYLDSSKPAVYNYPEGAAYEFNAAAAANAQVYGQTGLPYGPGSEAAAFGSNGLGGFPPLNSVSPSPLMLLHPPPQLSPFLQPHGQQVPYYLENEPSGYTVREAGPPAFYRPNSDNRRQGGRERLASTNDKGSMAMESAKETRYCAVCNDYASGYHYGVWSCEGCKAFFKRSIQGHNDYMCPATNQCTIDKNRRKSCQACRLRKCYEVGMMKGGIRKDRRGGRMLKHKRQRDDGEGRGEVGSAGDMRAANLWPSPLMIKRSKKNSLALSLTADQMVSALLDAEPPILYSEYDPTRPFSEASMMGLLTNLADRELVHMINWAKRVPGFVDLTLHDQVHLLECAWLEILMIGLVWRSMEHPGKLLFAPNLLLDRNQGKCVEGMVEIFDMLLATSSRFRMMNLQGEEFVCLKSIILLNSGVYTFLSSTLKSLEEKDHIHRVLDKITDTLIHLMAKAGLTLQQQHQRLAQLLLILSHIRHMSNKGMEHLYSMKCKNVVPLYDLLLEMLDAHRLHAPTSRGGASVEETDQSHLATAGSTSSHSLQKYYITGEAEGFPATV
Sequence of Androgen receptor (Homo sapiens) (P10275 whole entry, looked up): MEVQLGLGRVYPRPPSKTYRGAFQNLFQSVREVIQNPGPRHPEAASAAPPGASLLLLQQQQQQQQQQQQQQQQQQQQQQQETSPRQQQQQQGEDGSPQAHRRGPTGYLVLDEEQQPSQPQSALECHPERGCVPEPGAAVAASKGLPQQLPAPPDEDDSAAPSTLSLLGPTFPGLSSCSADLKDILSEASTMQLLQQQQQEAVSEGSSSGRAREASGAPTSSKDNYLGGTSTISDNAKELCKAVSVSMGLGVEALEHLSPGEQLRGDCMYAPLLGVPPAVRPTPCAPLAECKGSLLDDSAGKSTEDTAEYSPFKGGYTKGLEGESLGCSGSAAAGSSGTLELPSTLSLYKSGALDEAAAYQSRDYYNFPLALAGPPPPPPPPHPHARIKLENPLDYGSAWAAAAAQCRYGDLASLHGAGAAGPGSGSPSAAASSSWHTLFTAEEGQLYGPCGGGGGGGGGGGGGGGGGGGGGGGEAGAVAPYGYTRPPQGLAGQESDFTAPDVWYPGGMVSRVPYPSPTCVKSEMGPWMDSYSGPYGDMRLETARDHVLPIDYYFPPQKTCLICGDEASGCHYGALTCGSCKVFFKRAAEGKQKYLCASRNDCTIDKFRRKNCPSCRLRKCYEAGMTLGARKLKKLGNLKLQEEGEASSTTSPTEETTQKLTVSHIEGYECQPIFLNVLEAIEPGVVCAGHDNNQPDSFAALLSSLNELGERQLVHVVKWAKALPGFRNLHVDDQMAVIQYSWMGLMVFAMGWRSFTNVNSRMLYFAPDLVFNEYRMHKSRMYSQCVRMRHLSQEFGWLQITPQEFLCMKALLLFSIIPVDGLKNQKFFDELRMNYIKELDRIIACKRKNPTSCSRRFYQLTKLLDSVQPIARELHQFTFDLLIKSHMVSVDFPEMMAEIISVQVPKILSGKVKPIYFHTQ
Sequence of Glucocorticoid receptor (Homo sapiens) (P04150 whole entry, looked up): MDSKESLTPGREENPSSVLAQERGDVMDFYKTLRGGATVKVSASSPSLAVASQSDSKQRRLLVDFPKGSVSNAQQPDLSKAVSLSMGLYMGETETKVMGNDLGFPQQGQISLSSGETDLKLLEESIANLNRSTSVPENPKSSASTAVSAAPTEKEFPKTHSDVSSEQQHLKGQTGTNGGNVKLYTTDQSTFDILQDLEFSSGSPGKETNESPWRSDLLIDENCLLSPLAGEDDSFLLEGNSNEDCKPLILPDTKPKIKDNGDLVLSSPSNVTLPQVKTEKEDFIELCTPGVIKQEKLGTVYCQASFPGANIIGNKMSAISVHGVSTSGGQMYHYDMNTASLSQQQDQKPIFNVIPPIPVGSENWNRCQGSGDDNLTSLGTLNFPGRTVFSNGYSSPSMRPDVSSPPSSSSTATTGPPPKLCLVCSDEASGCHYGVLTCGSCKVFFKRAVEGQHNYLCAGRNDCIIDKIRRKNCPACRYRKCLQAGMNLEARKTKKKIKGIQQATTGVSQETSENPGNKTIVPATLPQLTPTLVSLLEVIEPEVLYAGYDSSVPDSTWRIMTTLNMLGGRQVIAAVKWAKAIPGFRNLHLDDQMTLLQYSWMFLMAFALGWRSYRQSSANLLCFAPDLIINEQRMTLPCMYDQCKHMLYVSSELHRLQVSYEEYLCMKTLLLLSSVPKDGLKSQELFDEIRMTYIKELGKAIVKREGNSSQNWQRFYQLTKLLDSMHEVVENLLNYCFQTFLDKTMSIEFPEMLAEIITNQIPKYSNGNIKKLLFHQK

With `CCON=O`, the Potency entry in assay [1], in assay [2] and in assay [3] was “inactive” throughout.
As to `CNc1ccc(C(=O)CC(O)CCC(C)C2OC(=O)CC(O)CC(=O)CC(O)CC(O)CC(O)CC(O)CC3(O)CC(O)C(C(=O)OC)C(CC(O[C@@H]4O[C@H](C)[C@@H](O)[C@H](N)[C@@H]4O)/C=C/C=C/C=C/C=C/C=C/C=C/C=C/C2C)O3)cc1` (stereo partly drawn), the Potency entry in assay [1], in assay [4] and in assay [3] was “inactive” in each case.
For the compound `CC(=O)OCC(=O)[C@H]1CC[C@H]2[C@@H]3CC[C@H]4C[C@H](O)CC[C@]4(C)[C@H]3C(=O)C[C@]12C`, the Potency result in assay [1], in assay [2], in assay [4] and in assay [3] was “inactive” each time.
For the compound `COc1ccc2c3c1O[C@H]1[C@@H](O)C=C[C@H]4[C@@H](C2)NCC[C@@]341`, the Potency result in assay [1], in assay [4] and in assay [3] was “inactive” in each case.
With `C[C@@H](Cc1ccccc1)N(C)C`, the Potency entry in assay [5], in assay [6], in assay [7], in assay [8] and in assay [3] was “inactive” throughout.
Regarding `Oc1cc[c]([Hg][Cl])cc1`, the Potency is 19000 nM (active) in assay [5]; 8.41 µM (active) and 5.96 µM (active) in assay [8]. For the same compound, the Potency entry in assay [7] and in assay [3] was “inactive” throughout.
Turning to `C[C@]12CCC(=O)C=C1C=C[C@@H]1[C@@H]2CC[C@@]2(C)[C@H]1CC[C@@]2(O)CCC(=O)O`, the Potency in assay [1] is 9100 nM (active); in assay [6] it was 3620 nM (active); in assay [7] it was 12700 nM (active). For the same compound, the Potency entry in assay [5], in assay [8] and in assay [3] was “inactive” throughout.
Turning to `N#CC1(N2CCCCC2)CCCCC1`, the Potency result in assay [1], in assay [2], in assay [4] and in assay [3] was “inactive” in each case.
As to `O=C(CS(=O)C(c1ccccc1)c1ccccc1)NO` (stereo not drawn), the Potency entry in assay [2], in assay [4] and in assay [3] was “inactive” in each case.
`C[C@]12CC[C@H]3[C@@H](CCC4=C(O)C(=O)CC[C@@H]43)[C@@H]1CC[C@@H]2OC(=O)CCC1CCCC1`: the Potency in assay [4] was 119 nM (active). Further, the Potency entry in assay [3] is “inactive”.
Regarding `CC(C)CCC(=O)O[C@H]1CC[C@H]2[C@@H]3CCC4=CC(=O)CC[C@]4(C)[C@H]3CC[C@]12C`, the Potency is 6010 nM (active) in assay [1], 10.7 nM (active) in assay [6], 4.2 nM (active) in assay [7] and 66.8 nM (active) in assay [4]. Further, the Potency entry in assay [5], in assay [8] and in assay [3] was “inactive” each time.
`CNC(C)C(O)c1ccc(O)cc1` (stereo not drawn): the Potency entry in assay [2], in assay [4] and in assay [3] was “inactive” in each case.
Consider `O=C(C[C@@H]1NCCC[C@H]1O)Cn1cnc2cc(Br)c(Cl)cc2c1=O`, for which the Potency entry in assay [1], in assay [2], in assay [4] and in assay [3] was “inactive” throughout.
As for `CN(C)[C@H](Cc1ccccc1)c1ccccc1`, the Potency result in assay [2], in assay [4] and in assay [3] was “inactive” each time.
Take `C[N+]1([O-])[C@@H]2CC(OC(=O)[C@H](CO)c3ccccc3)C[C@H]1[C@@H]1O[C@@H]12` (stereo partly drawn): the Potency result in assay [1], in assay [5], in assay [7], in assay [8], in assay [4] and in assay [3] was “inactive” each time.
As for `Cc1cccc(C(C)c2cnc[nH]2)c1C` (stereo not drawn), the Potency result in assay [3] is “inactive”.
For the compound `O=C(CCl)c1ccc(Oc2ccc(C(=O)CCl)cc2)cc1`, the Potency entry in assay [2] and in assay [3] was “inactive” in each case.
Consider `CCNC(C)Cc1cccc(C(F)(F)F)c1` (stereo not drawn), for which the Potency entry in assay [1], in assay [2], in assay [4] and in assay [3] was “inactive” each time.
Take `c1cc2c(c(NC3=NCCN3)c1)CCCC2`: the Potency entry in assay [1], in assay [5], in assay [7], in assay [8] and in assay [3] was “inactive” each time.
Consider `C/C(=C\c1csc(C)n1)[C@@H]1C[C@@H]2O[C@]2(C)CCC[C@H](C)[C@H](O)[C@@H](C)C(=O)C(C)(C)[C@@H](O)CC(=O)O1`, for which, in assay [5], the Potency is 23.9 nM (active). Moreover, the Potency entry in assay [7], in assay [8], in assay [2], in assay [4] and in assay [3] was “inactive” throughout.
Take `C[N+]1(C)[C@@H]2CC[C@H]1CC(OC(=O)c1c[nH]c3ccccc13)C2` (stereo partly drawn): the Potency entry in assay [5], in assay [7], in assay [8], in assay [2], in assay [4] and in assay [3] was “inactive” throughout.
Regarding `CC1(C)[C@H](C=C(Cl)Cl)[C@H]1C(=O)OCc1c(F)c(F)cc(F)c1F`, the Potency entry in assay [1], in assay [4] and in assay [3] was “inactive” each time.
As to `CCCCCCC(=O)O[C@H]1CC[C@H]2[C@@H]3CC[C@H]4CC(=O)C=C(C)[C@]4(C)[C@H]3CC[C@]12C`, the Potency in assay [4] is 2110 nM (active). Also, the Potency result in assay [3] was “inactive”.
In the case of `CCCC(C)C1(CC)C(=O)NC(=O)NC1=O` (stereo not drawn), the Potency entry in assay [4] and in assay [3] was “inactive” in each case.
Turning to `C[C@]12CC[C@H]3[C@@H](CCC4=C(Cl)C(=O)CC[C@@]43C)[C@@H]1CC[C@@H]2O`, the Potency entry in assay [5], in assay [8] and in assay [3] was “inactive” throughout. In addition, the Potency was 3 nM (active) in assay [6], 1.9 nM (active) in assay [7] and 1500 nM (active) in assay [4].
As to `NC1=NC(=O)N2CC12` (stereo not drawn), the Potency result in assay [4] and in assay [3] was “inactive” throughout.
On to `CN1c2ccccc2C(NCCCCCCC(=O)O)c2ccc(Cl)cc2S1(=O)=O` (stereo not drawn), for which the Potency entry in assay [4] was “inactive”.
As for `CC(=O)OC1CN2CCC1CC2` (stereo not drawn), the Potency result in assay [1], in assay [2] and in assay [4] was “inactive” each time.
Regarding `C[N+]1([O-])[C@@H]2CC[C@H]1CC(OC(=O)C(CO)c1ccccc1)C2` (stereo partly drawn), the Potency entry in assay [1], in assay [2] and in assay [4] was “inactive” throughout.
On to `O[C@H]1[C@H]2[C@H](O)CCCN2C[C@H]1O`, for which the Potency entry in assay [1], in assay [2] and in assay [4] was “inactive” each time.
As for `CC(C)(O)[C@@H]1[C@H]2OC(=O)[C@@H]1[C@]1(O)C[C@H]3O[C@]34C(=O)O[C@H]2[C@]14C`, the Potency result in assay [1] is “inactive”.
Regarding `C[C@@H]([C@H](O)c1ccccc1)N(C)C`, the Potency result in assay [1], in assay [2] and in assay [4] was “inactive” each time.
